Laboratory results published in PubChem BioAssay.
Active and inactive are the calls of the source.

What was measured:
[1] = optical density shifts of acrAB sulA E. coli – strain DRC41, OD650, 48 h, E. coli filamentation inducer project, primary screen (AID 1152); conditions: higher = more signal, called active from +8 up or from −8 down;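 also: E. coli MC1000 strain DRC41 lacking acrAB efflux pump and sulA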
[2] = probe aLefty1 binding on compound microarray – biochemical, small-molecule microarray, 635/667 nm fluorescence, primary screen (AID 1153); conditions: higher = more signal;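 also: score merges spot fluorescence with signal-to-noise ratio from the scanned slide images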
[3] = plasmodial surface anion channel blockers, osmotic lysis – cell-based, P. falciparum Indochina, OD700, 1 h, primary screen (AID 1154); conditions: P. falciparum Indochina infected RBC osmotic lysis, higher = more signal, called active from +8 up or from −8 down
[4] = plasmodial surface anion channel blockers, osmotic lysis – cell-based, P. falciparum Indochina, OD700, 2 h, primary screen (AID 1155);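 also: lysis reports solute entry through the parasite surface anion channel PSAC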; conditions: P. falciparum Indochina infected erythrocytes, higher = more signal, called active from +8 up or from −8 down
[5] = changes in parasitized red cell lysis, either direction – P. falciparum Indochina, OD700, 3 h, PSAC antagonist project, primary screen (AID 1156); conditions: P. falciparum-infected erythrocytes, osmotic lysis, higher = more signal, called active from +8 up or from −8 down
[6] = plasmodial surface anion channel blockers, osmotic lysis – cell-based, P. falciparum Indochina, OD700, 18 h, primary screen (AID 1157); conditions: P. falciparum Indochina infected erythrocytes, osmotic lysis OD700, 18 h; higher = more signal, called active from +8 up or from −8 down
[7] = S6 kinase pathway phospho-S6 level changes – cell-based, A549, cytoblot, luminescence, serum-stimulated, primary screen (AID 1158); conditions: 5 h, higher = more signal;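 also: serum-stimulated A549 lung adenocarcinoma cells; signal is phosphorylated S6 detected by cytoblot immunostaining with HRP secondary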
[8] = biological target: NADPH oxidase 2 (Homo sapiens) (UniProt P04839); assay: compounds shifting NOX2 Amplex Red fluorescence – cell-based, HEK293-NOX2, PMA-stimulated, NOX inhibitor project, primary screen (AID 1159); conditions: 45 min, higher = more signal, called active from +8 up or from −8 down; also: test concentration not given here
Chain of NADPH oxidase 2 (Homo sapiens) (P04839 whole entry, looked up): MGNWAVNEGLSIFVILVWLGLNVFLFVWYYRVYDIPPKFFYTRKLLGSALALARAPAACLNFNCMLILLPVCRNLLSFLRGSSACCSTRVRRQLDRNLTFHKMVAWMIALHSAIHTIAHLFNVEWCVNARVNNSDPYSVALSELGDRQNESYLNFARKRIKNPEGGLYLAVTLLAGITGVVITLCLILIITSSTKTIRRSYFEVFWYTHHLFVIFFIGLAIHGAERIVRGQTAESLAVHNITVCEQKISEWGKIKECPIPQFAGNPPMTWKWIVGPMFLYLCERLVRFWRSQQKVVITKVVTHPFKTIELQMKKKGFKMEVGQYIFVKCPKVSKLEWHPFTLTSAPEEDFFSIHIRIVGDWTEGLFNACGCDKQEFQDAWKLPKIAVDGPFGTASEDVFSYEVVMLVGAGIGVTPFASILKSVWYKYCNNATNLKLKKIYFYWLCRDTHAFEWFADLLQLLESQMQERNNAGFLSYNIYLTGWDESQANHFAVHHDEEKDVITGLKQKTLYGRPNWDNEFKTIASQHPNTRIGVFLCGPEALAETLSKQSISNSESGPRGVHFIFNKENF

[9] = biological target: NADPH oxidase 4 (Homo sapiens) (UniProt Q9NPH5); assay: compounds shifting NOX4 Amplex Red fluorescence – cell-based, HEK293-NOX4, tetracycline-induced, NOX inhibitor project, primary screen (AID 1160); conditions: HEK293-NOX4, Amplex Red H2O2 fluorescence, 45 min; higher = more signal, called active from +8 up or from −8 down
Chain of NADPH oxidase 4 (Homo sapiens) (Q9NPH5 whole entry, looked up): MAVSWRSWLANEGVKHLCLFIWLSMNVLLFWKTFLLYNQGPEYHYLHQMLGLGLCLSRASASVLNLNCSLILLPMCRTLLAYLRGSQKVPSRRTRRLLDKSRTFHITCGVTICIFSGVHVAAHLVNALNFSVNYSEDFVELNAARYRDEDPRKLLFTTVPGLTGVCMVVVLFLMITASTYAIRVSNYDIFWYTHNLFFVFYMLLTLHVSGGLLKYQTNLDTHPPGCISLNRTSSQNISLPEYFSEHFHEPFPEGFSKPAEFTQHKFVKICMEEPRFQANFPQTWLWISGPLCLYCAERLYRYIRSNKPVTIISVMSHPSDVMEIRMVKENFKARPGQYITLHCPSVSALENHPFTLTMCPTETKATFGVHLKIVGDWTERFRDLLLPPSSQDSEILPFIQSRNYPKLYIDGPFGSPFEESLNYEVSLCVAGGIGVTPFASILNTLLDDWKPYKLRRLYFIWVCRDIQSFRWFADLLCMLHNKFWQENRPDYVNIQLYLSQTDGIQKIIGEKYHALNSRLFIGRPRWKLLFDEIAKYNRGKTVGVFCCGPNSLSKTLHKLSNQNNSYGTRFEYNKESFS

[10] = biological target: NADPH oxidase 5 (Homo sapiens) (UniProt Q96PH1); assay: compounds shifting NOX5 Amplex Red fluorescence – cell-based, HEK293-NOX5, NOX inhibitor project, primary screen (AID 1161); conditions: HEK293-NOX5, ionomycin, 45 min, higher = more signal
Chain of NADPH oxidase 5 (Homo sapiens) (Q96PH1 whole entry, looked up): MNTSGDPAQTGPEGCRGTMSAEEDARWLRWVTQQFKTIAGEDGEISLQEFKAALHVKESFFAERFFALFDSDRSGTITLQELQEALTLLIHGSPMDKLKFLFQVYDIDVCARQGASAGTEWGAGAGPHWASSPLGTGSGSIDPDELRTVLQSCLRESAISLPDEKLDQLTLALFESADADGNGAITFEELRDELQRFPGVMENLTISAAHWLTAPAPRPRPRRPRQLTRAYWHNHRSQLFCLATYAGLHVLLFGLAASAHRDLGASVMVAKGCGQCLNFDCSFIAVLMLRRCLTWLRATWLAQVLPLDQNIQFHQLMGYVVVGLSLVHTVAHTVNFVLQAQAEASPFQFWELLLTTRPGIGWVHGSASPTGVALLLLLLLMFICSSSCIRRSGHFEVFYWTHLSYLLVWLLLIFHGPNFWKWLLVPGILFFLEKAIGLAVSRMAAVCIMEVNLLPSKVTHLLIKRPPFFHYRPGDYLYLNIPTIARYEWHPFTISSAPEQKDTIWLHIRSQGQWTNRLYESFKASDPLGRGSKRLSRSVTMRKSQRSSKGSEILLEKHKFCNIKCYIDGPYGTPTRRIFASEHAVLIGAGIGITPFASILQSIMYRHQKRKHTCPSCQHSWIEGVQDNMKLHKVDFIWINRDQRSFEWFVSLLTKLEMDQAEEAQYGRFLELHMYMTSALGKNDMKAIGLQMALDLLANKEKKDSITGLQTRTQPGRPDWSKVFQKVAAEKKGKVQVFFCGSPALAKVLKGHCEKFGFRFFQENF

[11] = compound effects on lung adenocarcinoma cell viability – A549, calcein-AM fluorescence, 48 h, basal, profiling panel (AID 1162); conditions: higher = more signal; also: test concentration not given here
[12] = compound effects on differentiated 3T3-L1 adipocyte viability – cell-based, 3T3-L1 adipocytes, calcein-AM fluorescence, 48 h, basal, profiling panel (AID 1163); conditions: 3T3-L1 adipocytes viability, higher = more signal; also: test concentration not given here
[13] = compound effects on hepatocellular carcinoma cell viability – HepG2, calcein-AM fluorescence, 48 h, basal, profiling panel (AID 1164); conditions: higher = more signal; also: test concentration not given here
[14] = compound effects on multiple myeloma cell viability – MM1S, calcein-AM fluorescence, 48 h, basal, profiling panel (AID 1165); conditions: higher = more signal; also: test concentration not given here
[15] = calcein-AM signal in unstimulated myeloma cells – cell-based, calcein-AM fluorescence, 48 h, PK04 Diversity Set, profiling panel (AID 1166); conditions: RPMI8226 myeloma viability, higher = more signal;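 also: cells grown under basal conditions without added stimulus; test concentration not given here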
[16] = JC-1 mitochondrial signal, unstimulated HepG2 cells – cell-based, JC-1 fluorescence, 24 h, 100 nL compound, profiling panel (AID 1167); conditions: HepG2 mitochondrial potential, higher = more signal; also: test concentration not given here
[17] = JC-1 mitochondrial signal, unstimulated adipocytes – cell-based, JC-1 fluorescence, 3T3-L1 adipocytes, 24 h, 100 nL compound, profiling panel (AID 1168); conditions: JC-1 mitochondrial fluorescence, higher = more signal, called active from +8 up or from −8 down; also: test concentration not given here
[18] = JC-1 mitochondrial signal, unstimulated myeloma cells – cell-based, JC-1 fluorescence, RPMI8226, 24 h, 100 nL compound, profiling panel (AID 1169); conditions: JC-1 mitochondrial potential fluorescence, higher = more signal; also: test concentration not given here
[19] = JC-1 mitochondrial signal, unstimulated MM1S myeloma – cell-based, JC-1 fluorescence, 24 h, 100 nL compound, profiling panel (AID 1170); conditions: MM1S mitochondrial potential, higher = more signal; also: test concentration not given here
[20] = resazurin metabolic signal in A549 cells – cell-based, resazurin fluorescence, 24 h, PK04 Diversity Set, profiling panel (AID 1171); conditions: A549 viability, higher = more signal, called active from +8 up or from −8 down; also: test concentration not given here

Structure (SMILES)	z-score [1]	composite z-score [2]	z-score [3]	z-score [4]	z-score [5]	z-score [6]	z-score [7]	z-score [8]	z-score [9]	z-score [10]	z-score [11]	z-score [12]	z-score [13]	z-score [14]	z-score [15]	z-score [16]	z-score [17]	z-score [18]	z-score [19]	z-score [20]
COc1ccccc1CN1C(=O)c2ccccc2[C@@]2(Cc3ccccc3N(CCCN(C)C)C2=O)[C@@H]1c1ccc(CO)cc1	2 (inactive)	-0.152	0.599 (inactive)	-0.678 (inactive)	-0.795 (inactive)	-1.1 (inactive)	2.55	-0.841 (inactive)	-1.61 (inactive)	1.51	-0.733	1.31	-0.655	0.229	-0.0261	0.511	-0.459 (inactive)	0.00572	-0.343	-0.483 (inactive)
O=C1OCCC/C=C\[C@H]2OC34C=CCN(c5ccc6ccccc6c5)C(=O)[C@H]3N(CCCCCO)C(=O)[C@@H]4C12 (stereo not given in full)	-0.829 (inactive)	-0.147	0.29 (inactive)	-0.0458 (inactive)	-0.455 (inactive)	-0.181 (inactive)	-0.839	0.814 (inactive)	-0.15 (inactive)	1.58	0.0648	0.456	0.513	0.0795	-0.681	0.337	-0.318 (inactive)	0.873	-0.505	0.123 (inactive)
OCC1C=C(/C=C/c2ccccc2)CN1Cc1ccccc1Br (stereo not given)	0.785 (inactive)	0.457	6.56 (inactive)	0.673 (inactive)	1.17 (inactive)	0.499 (inactive)	0.0524	0.887 (inactive)	-2.84 (inactive)	-0.691	-0.58	1.21	0.0668	-3.2	-3.64	1.35	0.401 (inactive)	-0.923	-1.87	-0.535 (inactive)
COc1ccc([Si](C)(C)[C@H]2[C@H](CC(=O)N3CCC[C@H]3CO)O[C@@]3(C(=O)N(Cc4cccc(N5CCOC5=O)c4)c4ccccc43)[C@@H]2C)cc1	1.18 (inactive)	-0.017	4.76 (inactive)	1.13 (inactive)	0.618 (inactive)	0.722 (inactive)	0.305	1.73 (inactive)	1.76 (inactive)	4.67	-0.0923	0.1	-0.0734	-2.19	-3	2.76	-0.0541 (inactive)	-0.952	-0.0702	0.299 (inactive)
COC(=O)c1c2oc(c1C(=O)OC)C(=O)NC1(CCCCC1)c1cn(nn1)C[C@H](Cc1ccccc1)NC(=O)N[C@H](CO)CC2	2.35 (inactive)	-0.258	1.66 (inactive)	-0.265 (inactive)	0.869 (inactive)	0.285 (inactive)	0.229	-0.463 (inactive)	1.26 (inactive)	-0.0346	0.947	-0.0442	0.22	0.813	1.17	0.537	0.691 (inactive)	0.564	-0.887	1.09 (inactive)
C=CCOC(=O)[C@H]1[C@@H]2C(=O)O[C@@H](c3ccccc3)[C@@H](c3ccccc3)N2[C@@H](c2ccc(OCCOC(=O)[C@H]3C[C@H]4C(=O)N[C@@H](CCCCN(C)C)C(=O)N4[C@H]3c3cccc(OCCO)c3)cc2)[C@]12C(=O)Nc1ccc(I)cc12	-1.61 (inactive)	-0.156	-1.87 (inactive)	0.381 (inactive)	-0.0437 (inactive)	0.375 (inactive)	-0.529	2.18 (inactive)	1.01 (inactive)	1.06	-0.226	-0.512	1.22	-2.14	-1.82	-1.92	-1.13 (inactive)	-0.157	-0.465	0.477 (inactive)
COC(=O)[C@]1(CCC(=O)OC(C)(C)C)N=C(c2ccc(OCCCO)cc2)O[C@@H]1c1ccccc1	0.687 (inactive)	0.765	27.7 (active)	27.2 (active)	0.0027 (inactive)	5.02 (inactive)	-0.406	-1.93 (inactive)	0.178 (inactive)	-1.16	-1.32	0.899	-1.08	-3.43	-3.1	-2.23	-0.205 (inactive)	-0.734	0.903	-1.99 (inactive)
CC(C)[Si](C#C[Si](C(C)C)(C(C)C)C(C)C)(O[C@H](C)c1cn(Cc2ccccc2)nn1)C(C)C	1.82 (inactive)	0.0509	-0.0395 (inactive)	0.0422 (inactive)	-0.915 (inactive)	0.0635 (inactive)	-0.217	0.667 (inactive)	-0.748 (inactive)	-2.82	1.25	-0.425	0.592	0.636	-1.67	1.92	-0.367 (inactive)	0.0518	-0.542	0.236 (inactive)
